Compound activity as filed in PubChem.
This is one part of a sample in which hits are shown more often than they occur.
HTT cytoprotect: cytoprotection in Huntington HTT-Q103 PC12 cell model; PC12 HTT-Q103 induced, cytoprotection, ATP luminescence, 40 h; Potency, µM (titrated, usually from 56.4 µM), for inactives: cytoprotection (ATP increase), usual class: activators; 230,000 compounds, 0.14% hits; AID 1471; further: potency means the concentration at half of the fitted maximal effect; % of control where 0% means no effect; nearly all actives have a fitted effect of over 45% in size
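PC12 cells stably carrying ecdysone-inducible Htt exon 1 (Q103)–GFP were induced with 100 nM tebufenozide (final) alongside library compounds in a dose series. Cytoprotection was scored as retained ATP by ATPlite luminescence.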
HTT aggregate: reduces HttQ103-GFP aggregates in PC12 cells. PC12 HttQ103-GFP aggregates, Acumen cytometry, 40 h. 220,000 compounds, 1.1% hits. Potency, µM (doses to about 46.1 µM), for inactives: at the highest dose activity change, negative = inhibition, actives largely listed as inhibitors. AID 1688; further: potency means the concentration at half of the fitted maximal effect; on the % scale 0 is the no-effect control and ±100 the full control effect; nearly all actives have a fitted effect of over 60% in size
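Multiplexed with ATP-based cell death, this channel scores GFP aggregates in PC12 cells expressing inducible HTTex1-Q103-GFP. Induction used 100 nM tebufenozide; compounds were tested in concentration series.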
GALK inh: inhibitors of human galactokinase. P51570. Purified GALK, Kinase-Glo residual ATP luminescence. Potency, µM (top dose mostly 57.5 µM), for inactives: top-dose activity change, negative = inhibition, actives largely listed as inhibitors. 270,000 compounds, 0.007% hits. AID 1868; further: potency means the concentration at half of the fitted maximal effect; on the % scale 0 is the no-effect control and ±100 the full control effect
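Luminescence from leftover ATP (Ultra-Glo luciferase/luciferin) served as read-out after a 1 h room-temperature reaction of 5 nM GALK with 35 uM ATP and 100 uM galactose.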
PI4K2A block: blocks human PI4K2A kinase activity; purified PI4K2A, ADP-Glo luminescence, 1 h; stronger effect = lower value; activity change, negative = inhibition, % at 76.9 µM; 420,000 compounds, 0.13% hits; AID 1346378; in the data active means activity change below about -50%; inconclusive means mostly about -30% to -49%;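 further: -100% = wells without enzyme as full effect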
Target sequence (Q9BTU6 whole entry, looked up): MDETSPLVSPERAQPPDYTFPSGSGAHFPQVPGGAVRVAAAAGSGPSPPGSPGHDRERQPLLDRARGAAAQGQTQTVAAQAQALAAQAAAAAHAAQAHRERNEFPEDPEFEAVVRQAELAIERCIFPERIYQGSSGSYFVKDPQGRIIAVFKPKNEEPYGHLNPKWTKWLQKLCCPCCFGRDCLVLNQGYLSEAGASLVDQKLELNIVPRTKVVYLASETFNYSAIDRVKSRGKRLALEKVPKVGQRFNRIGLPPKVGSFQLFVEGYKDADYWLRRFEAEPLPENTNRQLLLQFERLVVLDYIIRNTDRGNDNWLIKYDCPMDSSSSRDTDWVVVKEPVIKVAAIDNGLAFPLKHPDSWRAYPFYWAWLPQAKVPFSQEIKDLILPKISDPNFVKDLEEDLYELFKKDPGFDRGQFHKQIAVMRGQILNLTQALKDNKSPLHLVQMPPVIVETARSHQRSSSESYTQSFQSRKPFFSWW
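ADP-Glo luminescence measured ADP generated by PI4K2A enzyme (4 ug/mL before mixing) with 1.2 mM PI substrate (pre-mix) and 300 microM ATP (pre-mix). Tris pH7.5 buffer with MgCl2, Triton X-100; 1 h reaction at ambient temperature.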
Starred values were filed as active, the others as inactive; [ ] = remark or other dose. Unless noted, the call rests on the fitted dose curve; in most records, active means well fitted curve in the direction sought with a large enough effect; inconclusive means small, poorly fitted or top-dose-only effect, or another doubt; inactive means no such curve, though single readings can be large; an effect the other way counts as inactive or inconclusive.

How did Cc1ccccc1NC(=O)CNC(=O)c1ccc(C(F)(F)F)cc1 do in these assays?
HTT cytoprotect: 15%[10 µM]; HTT aggregate: 6%; GALK inh: 0%; PI4K2A block: 13

What do the screens show for `CCN[C@@H]1C[C@H](N)[C@@H](OC2OC(CN)=CCC2N)[C@H](O)[C@H]1O[C@H]1OC[C@](C)(O)[C@H](NC)[C@H]1O` (stereo partly specified)?
PI4K2A block: inactive

What do the screens show for `CCN1/C(=C/c2ccc3cc(C)cc(C)c3[n+]2CC)Sc2cc(C)ccc21`?
HTT cytoprotect: -50%[10 µM]; HTT aggregate: inconclusive; GALK inh: 0%; PI4K2A block: -11

What do the screens show for `O=C1c2ccccc2-c2n[nH]c(=O)c3ccc(N4CCCCC4)c1c23`?
HTT cytoprotect: -133%; HTT aggregate: 20µM*; GALK inh: 0%; PI4K2A block: -2

How did CCN(CC)C(=O)c1oc2ccc(S(=O)(=O)N3CC(C)CC(C)C3)cc2c1C (stereo unspecified) do in these assays?
GALK inh: -3%; PI4K2A block: -22

What do the screens show for `CCN1CCN(c2ccc(NC(=O)c3ccc([N+](=O)[O-])o3)cc2Cl)CC1`?
HTT cytoprotect: -101%; HTT aggregate: 13µM*; GALK inh: -4%; PI4K2A block: -4

How did Cc1oc2c(c1C(=O)NCc1cccnc1)C(=O)c1ccccc1C2=O do in these assays?
HTT cytoprotect: -97%[10 µM]; HTT aggregate: 3.5µM*; GALK inh: 0%; PI4K2A block: -8

How did O=C1NCC(c2ccccc2)C1C(=O)N/N=C/c1ccc(Cl)s1 (stereo unspecified) do in these assays?
HTT aggregate: 0.11µM*; GALK inh: 1%; PI4K2A block: -6

What do the screens show for `N=c1c2c(-c3ccccc3)c(-c3ccccc3)n(Cc3ccco3)c2ncn1Cc1ccco1`?
HTT cytoprotect: -154%; HTT aggregate: 11µM*; GALK inh: 0%; PI4K2A block: -6

How did Cc1c(C)n(Cc2ccc(-c3ccccc3C(=O)O)cc2)c2ccc(C(=O)N[C@@H](C)c3ccc([N+](=O)[O-])cc3)cc12 do in these assays?
PI4K2A block: -2

Results for O=C(CCl)Nc1cccn2ncnc12 ?
HTT cytoprotect: -73%; HTT aggregate: 20µM*; GALK inh: -2%; PI4K2A block: 3

What do the screens show for `O=C(NOCC1CC1)c1ccc(F)c(F)c1Nc1ccc(I)cc1Cl`?
PI4K2A block: 1

What do the screens show for `COc1ccccc1NC(=O)/C(C#N)=C/c1ccncc1`?
GALK inh: -3%; PI4K2A block: 0

Results for CCOC(=O)c1c(-c2ccc(OC)cc2)nc2nonc2c1N ?
HTT cytoprotect: 0.71µM*; HTT aggregate: inconclusive; GALK inh: 2%; PI4K2A block: 2

What do the screens show for `COc1ccccc1CC(=O)N1CCN(c2cccc(C(F)(F)F)c2)CC1`?
HTT cytoprotect: 11%[10 µM]; HTT aggregate: 13µM*; GALK inh: -2%; PI4K2A block: 4

Results for C/C(=N\O)[C@@H](C)NCC(C)(C)CN[C@H](C)/C(C)=N/O ?
PI4K2A block: -1

How did COc1ccc(C2/C(=C(/O)c3cnn(-c4ccccc4)c3C)C(=O)C(=O)N2CCN(C)C)cc1OC (stereo unspecified) do in these assays?
PI4K2A block: -2

What do the screens show for `O=C(Nc1ccccc1Oc1ccccc1)NC1CCCCN(Cc2ccc(Cl)cc2)C1=O` (stereo unspecified)?
PI4K2A block: 1

What do the screens show for `CCN1/C(=C\c2ccc3cc(C)ccc3[n+]2CC)Sc2cc(C)c(C)cc21`?
HTT cytoprotect: -76%; HTT aggregate: 0.89µM*; GALK inh: -1%; PI4K2A block: 0

What do the screens show for `COc1ccc(-c2csc(NC(=O)c3ccccc3NS(=O)(=O)c3ccc(F)c(F)c3)n2)cc1`?
HTT cytoprotect: -66%[10 µM]; HTT aggregate: 2.5µM*; GALK inh: inconclusive; PI4K2A block: -1

How did C=CCCC(=O)N[C@H]1CC[C@@]23CCCN2C(=O)CCC[C@H]3[C@H]1C do in these assays?
PI4K2A block: 4

How did COCCNC(=O)CN(C(=O)CCC(=O)Nc1ccccn1)c1ccccc1OC do in these assays?
GALK inh: 5%; PI4K2A block: 2

What do the screens show for `O=C(Nc1cccc2[nH]ncc12)c1ccc(F)cc1`?
HTT cytoprotect: -15%; HTT aggregate: 5µM*; GALK inh: -1%; PI4K2A block: -14

What do the screens show for `Cc1ccc(CNc2ncnc3cc(Cl)ccc23)o1`?
HTT cytoprotect: -10%; HTT aggregate: 13µM*; GALK inh: -4%; PI4K2A block: 1

How did CC(C)C[C@@H]1COc2cc(N3CCCC3)ccc2S(=O)(=O)N1C do in these assays?
PI4K2A block: 4
